± gives the standard deviation of the averaged measurements. For some assays here: Targets with the largest changes are over-represented here; the source holds about 5,400 in all. For some assays here: Targets with the largest changes are over-represented here; the source holds about 6,500 in all.
Assays:
guanosine triphosphate = compound: Nc1nc2c(ncn2[C@@H]2O[C@H](COP(=O)(O)OP(=O)(O)OP(=O)(O)O)[C@@H](O)[C@H]2O)c(=O)[nH]1 [guanosine triphosphate]; assay: NP40-soluble protein abundance relative to vehicle (solubility fold change) (ratio); higher = more soluble protein in presence of GTP
Summary of the method: (§1)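 Eight concentrations, 0.1 to 10 mM, were tested on Jurkat crude lysate for 10 min at room temperature and then 3 min at 37 °C, in three independent experiments. The lysate was solubilised with 0.8% NP40 and benzonase, ultracentrifuged, and the supernatant TMT-labelled for LC-MS/MS. Each value is the fold change against the detergent-processed vehicle in its own replicate, from vsn-normalised intensities.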

adenosine triphosphate = compound: Nc1ncnc2c1ncn2[C@@H]1O[C@H](COP(=O)(O)OP(=O)(O)OP(=O)(O)O)[C@@H](O)[C@H]1O [adenosine triphosphate]; assay: NP40-soluble protein abundance relative to vehicle (solubility fold change) (ratio); higher = more soluble protein in presence of ATP
Summary of the method: as §1

UniProt A5PLN9, sequence (A5PLN9 whole entry): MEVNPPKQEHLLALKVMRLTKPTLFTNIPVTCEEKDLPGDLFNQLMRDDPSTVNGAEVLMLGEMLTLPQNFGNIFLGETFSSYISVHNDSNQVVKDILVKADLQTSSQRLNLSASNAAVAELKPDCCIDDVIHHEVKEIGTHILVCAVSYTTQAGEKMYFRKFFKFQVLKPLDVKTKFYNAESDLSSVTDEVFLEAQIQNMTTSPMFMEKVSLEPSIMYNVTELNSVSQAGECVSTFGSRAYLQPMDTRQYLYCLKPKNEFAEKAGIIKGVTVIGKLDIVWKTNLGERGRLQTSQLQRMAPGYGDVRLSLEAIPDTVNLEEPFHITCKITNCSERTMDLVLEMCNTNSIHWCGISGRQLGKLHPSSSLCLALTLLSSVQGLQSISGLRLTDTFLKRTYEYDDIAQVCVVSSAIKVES
UniProt O15372, sequence (O15372 whole entry, one chain of several): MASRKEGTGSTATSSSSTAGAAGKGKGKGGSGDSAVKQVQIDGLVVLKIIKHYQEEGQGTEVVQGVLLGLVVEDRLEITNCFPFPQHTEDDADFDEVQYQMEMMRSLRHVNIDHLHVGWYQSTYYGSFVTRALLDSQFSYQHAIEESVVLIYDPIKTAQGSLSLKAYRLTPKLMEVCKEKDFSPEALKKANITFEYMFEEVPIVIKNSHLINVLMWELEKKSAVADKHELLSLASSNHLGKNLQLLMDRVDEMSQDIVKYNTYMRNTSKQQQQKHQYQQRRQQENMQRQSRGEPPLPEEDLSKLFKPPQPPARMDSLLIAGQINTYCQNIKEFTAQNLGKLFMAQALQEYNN
UniProt Q3LXA3, sequence (Q3LXA3 whole entry, one chain of several): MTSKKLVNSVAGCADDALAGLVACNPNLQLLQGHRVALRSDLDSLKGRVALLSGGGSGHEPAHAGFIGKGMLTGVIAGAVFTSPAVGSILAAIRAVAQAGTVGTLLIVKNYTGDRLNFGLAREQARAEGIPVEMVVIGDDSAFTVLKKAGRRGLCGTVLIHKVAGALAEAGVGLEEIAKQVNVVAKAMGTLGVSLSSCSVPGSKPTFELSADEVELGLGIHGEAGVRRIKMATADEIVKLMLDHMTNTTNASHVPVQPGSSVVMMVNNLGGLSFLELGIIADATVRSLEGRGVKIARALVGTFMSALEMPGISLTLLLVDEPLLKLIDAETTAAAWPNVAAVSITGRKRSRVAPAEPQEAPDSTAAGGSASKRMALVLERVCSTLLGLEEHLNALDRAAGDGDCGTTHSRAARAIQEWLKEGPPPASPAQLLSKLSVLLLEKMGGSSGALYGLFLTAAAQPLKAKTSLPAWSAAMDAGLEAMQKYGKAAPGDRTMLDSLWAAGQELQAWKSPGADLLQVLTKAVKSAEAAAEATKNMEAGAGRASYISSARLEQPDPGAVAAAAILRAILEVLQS
UniProt Q9Y3T6, sequence (Q9Y3T6 whole entry, one chain of several): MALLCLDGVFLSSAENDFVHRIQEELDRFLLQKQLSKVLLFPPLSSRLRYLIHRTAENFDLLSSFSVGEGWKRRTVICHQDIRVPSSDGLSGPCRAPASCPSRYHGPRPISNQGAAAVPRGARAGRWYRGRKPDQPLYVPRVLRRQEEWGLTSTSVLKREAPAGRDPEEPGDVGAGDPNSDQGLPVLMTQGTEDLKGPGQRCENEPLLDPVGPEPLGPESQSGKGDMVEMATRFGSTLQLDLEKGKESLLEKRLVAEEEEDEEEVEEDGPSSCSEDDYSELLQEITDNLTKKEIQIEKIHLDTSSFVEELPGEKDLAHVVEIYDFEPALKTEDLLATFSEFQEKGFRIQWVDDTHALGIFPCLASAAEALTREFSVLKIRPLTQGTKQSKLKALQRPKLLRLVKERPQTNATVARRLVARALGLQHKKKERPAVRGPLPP
UniProt Q9UM22, sequence (Q9UM22 whole entry, one chain of several): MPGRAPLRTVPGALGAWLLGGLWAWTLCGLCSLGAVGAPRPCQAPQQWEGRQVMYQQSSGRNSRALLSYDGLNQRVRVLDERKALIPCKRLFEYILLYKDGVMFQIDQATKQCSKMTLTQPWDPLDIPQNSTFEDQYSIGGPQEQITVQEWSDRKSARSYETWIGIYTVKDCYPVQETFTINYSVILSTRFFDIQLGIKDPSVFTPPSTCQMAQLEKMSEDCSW
UniProt Q03154, sequence (Q03154 whole entry, looked up, other chains not shown): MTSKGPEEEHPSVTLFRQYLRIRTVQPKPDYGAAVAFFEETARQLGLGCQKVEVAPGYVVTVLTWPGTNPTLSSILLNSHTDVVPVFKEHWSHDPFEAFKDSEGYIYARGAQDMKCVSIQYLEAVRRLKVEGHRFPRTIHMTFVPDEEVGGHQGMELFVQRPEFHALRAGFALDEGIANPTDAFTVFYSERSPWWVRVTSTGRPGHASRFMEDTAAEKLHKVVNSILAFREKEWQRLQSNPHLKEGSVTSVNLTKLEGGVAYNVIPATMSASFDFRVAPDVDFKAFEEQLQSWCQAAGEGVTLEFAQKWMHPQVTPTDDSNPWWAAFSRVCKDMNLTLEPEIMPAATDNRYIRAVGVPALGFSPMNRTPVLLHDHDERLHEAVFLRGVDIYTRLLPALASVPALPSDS
UniProt Q9ULI0, sequence (Q9ULI0 whole entry): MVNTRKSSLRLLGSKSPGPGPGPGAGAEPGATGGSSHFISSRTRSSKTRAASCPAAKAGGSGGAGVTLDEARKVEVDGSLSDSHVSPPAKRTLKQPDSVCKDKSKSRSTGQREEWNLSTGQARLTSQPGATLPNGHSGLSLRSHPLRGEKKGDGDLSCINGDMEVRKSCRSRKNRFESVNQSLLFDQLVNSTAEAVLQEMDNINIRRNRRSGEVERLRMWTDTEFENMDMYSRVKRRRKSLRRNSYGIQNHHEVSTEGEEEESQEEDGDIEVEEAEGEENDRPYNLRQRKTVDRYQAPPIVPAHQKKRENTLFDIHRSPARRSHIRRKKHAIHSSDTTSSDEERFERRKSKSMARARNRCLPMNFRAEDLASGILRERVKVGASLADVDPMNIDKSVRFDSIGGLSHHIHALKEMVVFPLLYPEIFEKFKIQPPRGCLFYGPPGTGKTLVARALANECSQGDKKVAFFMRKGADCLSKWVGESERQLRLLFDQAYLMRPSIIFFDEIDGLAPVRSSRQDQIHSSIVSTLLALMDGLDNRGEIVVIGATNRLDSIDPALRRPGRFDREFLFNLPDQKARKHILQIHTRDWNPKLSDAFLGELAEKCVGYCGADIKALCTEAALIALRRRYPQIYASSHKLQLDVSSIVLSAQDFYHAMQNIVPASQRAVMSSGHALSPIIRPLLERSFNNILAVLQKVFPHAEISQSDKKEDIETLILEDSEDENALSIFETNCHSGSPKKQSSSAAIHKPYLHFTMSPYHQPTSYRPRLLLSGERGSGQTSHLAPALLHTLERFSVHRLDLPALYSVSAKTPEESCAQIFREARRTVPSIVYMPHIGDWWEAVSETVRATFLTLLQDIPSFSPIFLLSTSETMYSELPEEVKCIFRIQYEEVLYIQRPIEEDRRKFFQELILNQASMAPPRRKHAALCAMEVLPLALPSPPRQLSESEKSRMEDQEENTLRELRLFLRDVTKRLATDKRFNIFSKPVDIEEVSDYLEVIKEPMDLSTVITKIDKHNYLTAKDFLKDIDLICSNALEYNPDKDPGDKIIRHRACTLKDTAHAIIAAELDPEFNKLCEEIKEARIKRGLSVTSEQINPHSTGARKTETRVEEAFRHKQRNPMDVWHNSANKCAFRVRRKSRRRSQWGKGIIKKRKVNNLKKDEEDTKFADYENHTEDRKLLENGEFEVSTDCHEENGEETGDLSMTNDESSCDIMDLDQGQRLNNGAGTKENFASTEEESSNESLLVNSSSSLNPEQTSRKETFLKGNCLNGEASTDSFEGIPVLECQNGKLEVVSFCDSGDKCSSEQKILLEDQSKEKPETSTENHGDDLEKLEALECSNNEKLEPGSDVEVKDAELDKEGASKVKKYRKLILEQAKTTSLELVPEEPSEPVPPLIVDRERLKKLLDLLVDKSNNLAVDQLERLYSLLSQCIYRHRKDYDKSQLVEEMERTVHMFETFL
UniProt Q96B45, sequence (Q96B45 whole entry, looked up, one chain of several): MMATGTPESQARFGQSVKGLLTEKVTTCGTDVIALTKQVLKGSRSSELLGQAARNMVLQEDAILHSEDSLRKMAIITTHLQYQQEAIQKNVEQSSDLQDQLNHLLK
UniProt Q8NEW0, sequence (Q8NEW0 whole entry, one chain of several): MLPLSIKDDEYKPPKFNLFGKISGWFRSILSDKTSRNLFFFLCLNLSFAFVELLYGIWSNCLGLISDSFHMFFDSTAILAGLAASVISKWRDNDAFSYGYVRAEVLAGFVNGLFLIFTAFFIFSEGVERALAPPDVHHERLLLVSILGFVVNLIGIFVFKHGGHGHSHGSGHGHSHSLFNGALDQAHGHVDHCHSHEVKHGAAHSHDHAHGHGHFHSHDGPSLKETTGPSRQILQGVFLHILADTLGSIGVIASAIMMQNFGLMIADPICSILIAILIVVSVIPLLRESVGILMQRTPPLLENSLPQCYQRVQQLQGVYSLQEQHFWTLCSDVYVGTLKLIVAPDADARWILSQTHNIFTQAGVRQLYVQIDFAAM
UniProt O94952, sequence (O94952 whole entry, one chain of several): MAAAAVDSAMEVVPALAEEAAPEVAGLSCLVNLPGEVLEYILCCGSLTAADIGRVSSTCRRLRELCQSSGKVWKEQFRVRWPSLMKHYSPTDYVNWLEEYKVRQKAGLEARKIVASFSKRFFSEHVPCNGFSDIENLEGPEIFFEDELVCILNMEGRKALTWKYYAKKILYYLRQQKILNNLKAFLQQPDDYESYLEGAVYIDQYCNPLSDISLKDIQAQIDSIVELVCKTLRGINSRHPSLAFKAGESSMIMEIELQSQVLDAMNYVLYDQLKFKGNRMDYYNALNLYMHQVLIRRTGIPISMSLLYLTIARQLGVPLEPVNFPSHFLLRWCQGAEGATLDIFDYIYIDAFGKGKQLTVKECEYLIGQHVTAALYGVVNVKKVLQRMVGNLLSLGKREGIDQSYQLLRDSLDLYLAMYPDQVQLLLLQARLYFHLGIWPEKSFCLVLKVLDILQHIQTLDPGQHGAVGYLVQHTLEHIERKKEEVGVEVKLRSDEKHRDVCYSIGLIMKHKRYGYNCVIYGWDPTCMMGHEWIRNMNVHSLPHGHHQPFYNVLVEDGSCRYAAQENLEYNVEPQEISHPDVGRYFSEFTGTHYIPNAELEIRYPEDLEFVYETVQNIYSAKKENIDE

Target	NP40-soluble protein abundance (guanosine triphosphate; concentration: 0.1mM)	NP40-soluble protein abundance (guanosine triphosphate; concentration: 0.5mM)	NP40-soluble protein abundance (guanosine triphosphate; concentration: 1mM)	NP40-soluble protein abundance (guanosine triphosphate; concentration: 2mM)	NP40-soluble protein abundance (guanosine triphosphate; concentration: 4mM)	NP40-soluble protein abundance (guanosine triphosphate; concentration: 6mM)	NP40-soluble protein abundance (guanosine triphosphate; concentration: 8mM)	NP40-soluble protein abundance (guanosine triphosphate; concentration: 10mM)	NP40-soluble protein abundance (adenosine triphosphate; concentration: 1mM)	NP40-soluble protein abundance (adenosine triphosphate; concentration: 2mM)	NP40-soluble protein abundance (adenosine triphosphate; concentration: 4mM)	NP40-soluble protein abundance (adenosine triphosphate; concentration: 6mM)	NP40-soluble protein abundance (adenosine triphosphate; concentration: 8mM)	NP40-soluble protein abundance (adenosine triphosphate; concentration: 10mM)
A0A0R4J2E2|Q9Y3T6|A0A0D9SG39|E5RHX3|E5RIK1|E5RIQ4 (UniProt Q9Y3T6)	0.88 ± 0.0067	0.877 ± 0.017	0.961 ± 0.019	0.923 ± 0.048	0.94794 ± 0.00022	0.908 ± 0.017	0.89 ± 0.034	0.9192 ± 0.0019	–	–	–	–	–	–
A0A0U1RR32|A0A0U1RRH7|P04908|P0C0S8|P20671|Q6FI13|Q7L7L0|Q93077|Q96KK5|Q99878 (UniProt Q99878+Q7L7L0+Q6FI13+Q93077+P20671+P0C0S8+Q96KK5+P04908)	1.01 ± 0.11	0.7204 ± 0.0051	1.26 ± 0.37	1.24 ± 0.024	1.76 ± 0.48	1.92 ± 0.49	1.4 ± 0.53	2.39 ± 1.2	–	–	–	–	–	–
C9JMV9|Q03154|Q03154-4 (UniProt Q03154+C9JMV9)	1.03 ± 0.012	1.03 ± 0.011	0.97 ± 0.078	0.924 ± 0.036	0.954 ± 0.019	0.933 ± 0.031	0.94 ± 0.05	0.956 ± 0.12	–	–	–	–	–	–
A0A087WUC6|E9PI68|Q15005|E9PL01 (UniProt Q15005)	0.955 ± 0.026	0.955 ± 0.018	0.899 ± 0.025	0.882 ± 0.05	0.858 ± 0.041	0.881 ± 0.045	0.859 ± 0.055	0.843 ± 0.061	–	–	–	–	–	–
E9PDF6|O43795|O43795-2 (UniProt O43795)	1.44 ± 0.25	2.35 ± 0.38	2.32 ± 0.37	2.41 ± 0.43	2.4 ± 0.41	2.37 ± 0.38	2.33 ± 0.3	2.21 ± 0.26	–	–	–	–	–	–
UniProt Q9ULI0|Q9ULI0-2	–	–	–	–	–	–	–	–	1.69 ± 0.34	1.83 ± 0.46	1.86 ± 0.57	1.86 ± 0.44	1.75 ± 0.44	1.72 ± 0.48
A0A0R4J2F3|Q9Y2S0|Q9Y2S0-2 (UniProt Q9Y2S0)	1.01 ± 0.075	0.925 ± 0.056	1.11 ± 0.2	1.16 ± 0.14	1.2 ± 0.17	1.17 ± 0.12	1.15 ± 0.21	1.24 ± 0.28	–	–	–	–	–	–
A0A0A0MRF6|Q99996|Q99996-2|Q99996-3|Q99996-5|Q99996-6 (UniProt Q99996)	1.03 ± 0.014	1.05 ± 0.017	1.08 ± 0.049	1.1 ± 0.056	1.15 ± 0.09	1.14 ± 0.095	1.18 ± 0.14	1.12 ± 0.13	–	–	–	–	–	–
B3KS98|O15372 (UniProt O15372)	0.992 ± 0.07	1.01 ± 0.088	1.03 ± 0.075	1.08 ± 0.15	1.27 ± 0.25	1.42 ± 0.28	1.6 ± 0.34	1.8 ± 0.36	–	–	–	–	–	–
A0A087WUL0|Q3LXA3 (UniProt Q3LXA3)	0.988 ± 0.11	0.963 ± 0.11	0.978 ± 0.14	0.928 ± 0.12	0.948 ± 0.11	0.96 ± 0.16	0.96 ± 0.1	0.951 ± 0.097	–	–	–	–	–	–
B0YIW6|P48444 (UniProt P48444)	1.06 ± 0.053	1.08 ± 0.078	1.02 ± 0.066	1.01 ± 0.11	1.02 ± 0.1	1.01 ± 0.083	0.975 ± 0.059	0.933 ± 0.067	–	–	–	–	–	–
E9PCH4|Q8TEU7|Q8TEU7-4 (UniProt Q8TEU7+E9PCH4)	0.967 ± 0.021	0.9825 ± 0.0063	0.968 ± 0.023	0.96 ± 0.02	0.981 ± 0.016	0.969 ± 0.038	1.0058 ± 0.00029	0.9592 ± 0.0034	–	–	–	–	–	–
F8VTV8|F8VWX7|F8VYH9|P11802 (UniProt P11802)	0.977 ± 0.13	1.06 ± 0.048	0.999 ± 0.041	1.05 ± 0.071	1.06 ± 0.056	1.02 ± 0.049	0.995 ± 0.04	0.973 ± 0.015	–	–	–	–	–	–
E7EW84|Q8TAG9 (UniProt Q8TAG9)	0.9794 ± 0.0039	0.996 ± 0.039	0.959 ± 0.064	1.08 ± 0.082	1.01 ± 0.12	0.897 ± 0.022	0.882 ± 0.025	0.966 ± 0.18	–	–	–	–	–	–
A0A0B4J1R7|Q96B45 (UniProt Q96B45)	0.918 ± 0.15	0.977 ± 0.18	1.02 ± 0.17	1.09 ± 0.11	1.09 ± 0.24	1 ± 0.19	1.02 ± 0.12	1.06 ± 0.18	–	–	–	–	–	–
D6RIH7|Q9UM22 (UniProt Q9UM22)	0.918 ± 0.11	0.931 ± 0.14	0.91 ± 0.12	0.896 ± 0.13	0.902 ± 0.12	0.908 ± 0.13	0.88 ± 0.085	0.889 ± 0.11	–	–	–	–	–	–
H0Y362|Q8NEW0 (UniProt Q8NEW0)	1.21 ± 0.043	1.14 ± 0.018	1.14 ± 0.026	1.13 ± 0.1	1.05 ± 0.062	1.05 ± 0.11	1.04 ± 0.055	0.959 ± 0.013	–	–	–	–	–	–
F8W0Q9|Q8NEY8-2|Q8NEY8-8|Q8NEY8-9|Q8NEY8-3|Q8NEY8 (UniProt Q8NEY8)	1.01 ± 0.022	1.08 ± 0.019	1.19 ± 0.058	1.28 ± 0.096	1.41 ± 0.18	1.45 ± 0.2	1.63 ± 0.22	1.77 ± 0.42	–	–	–	–	–	–
A0A087WSW9|A0A087WSY9|E9PIR7|F8W809|Q16881|Q16881-2|Q16881-3|Q16881-4|Q16881-5|Q16881-6 (UniProt Q16881)	0.99 ± 0.03	1.01 ± 0.041	0.918 ± 0.026	0.928 ± 0.049	0.88 ± 0.037	0.9 ± 0.041	0.847 ± 0.022	0.854 ± 0.059	–	–	–	–	–	–
E7EPN9|Q9Y520|Q9Y520-4|Q9Y520-5|Q9Y520-7 (UniProt Q9Y520)	1.01 ± 0.02	1.01 ± 0.054	1.1 ± 0.063	1.14 ± 0.073	1.24 ± 0.057	1.36 ± 0.075	1.53 ± 0.14	1.7 ± 0.2	–	–	–	–	–	–
G3V394|Q9Y4I1-3 (UniProt Q9Y4I1)	1.28 ± 0.16	2.15 ± 0.36	2.39 ± 0.25	2.51 ± 0.3	2.65 ± 0.31	2.59 ± 0.39	2.5 ± 0.4	2.51 ± 0.36	–	–	–	–	–	–
A8MQB8|G3V0J0|Q06787|Q06787-2|Q06787-3|Q06787-4|Q06787-5|Q06787-6|Q06787-7|Q06787-8|Q06787-9 (UniProt Q06787)	1.05 ± 0.041	1.15 ± 0.048	1.05 ± 0.065	1.24 ± 0.0061	1.41 ± 0.093	1.71 ± 0.037	1.8 ± 0.048	2.1 ± 0.11	–	–	–	–	–	–
E9PP50|P23528 (UniProt P23528)	0.893 ± 0.054	0.906 ± 0.066	0.894 ± 0.066	0.823 ± 0.076	0.819 ± 0.068	0.839 ± 0.078	0.84 ± 0.066	0.821 ± 0.081	–	–	–	–	–	–
F8W8G5|P10242|P10242-10|P10242-11|P10242-2|P10242-4|P10242-7|P10242-8|P10242-9 (UniProt P10242)	1.02 ± 0.063	1.04 ± 0.077	1.08 ± 0.073	1.08 ± 0.086	1.12 ± 0.037	1.12 ± 0.1	1.15 ± 0.044	1.13 ± 0.051	–	–	–	–	–	–
H0YIE9|O94952|O94952-1|Q4G104 (UniProt O94952)	1.19 ± 0.045	1.03 ± 0.091	1.05 ± 0.013	1.04 ± 0.12	1.12 ± 0.014	0.978 ± 0.078	1.08 ± 0.035	0.921 ± 0.089	–	–	–	–	–	–
UniProt A5PLN9|A5PLN9-2|A5PLN9-4|A5PLN9-5	1.02 ± 0.078	1.04 ± 0.052	0.99 ± 0.041	0.954 ± 0.05	0.969 ± 0.073	0.951 ± 0.041	0.965 ± 0.014	0.904 ± 0.014	–	–	–	–	–	–

From the supplement of paper PMC6411743
